Assay outcomes (PubChem)
This is a sample that favours compounds with a hit; in the whole collection about 6.7% have one here.
Pf Dd2 inh = blocks growth of Plasmodium falciparum Dd2 parasites | P. falciparum Dd2 growth, SYBR Green, 72 h; active compounds read low | activity change, % at 10 µM | hit rate 2.3% among 94,000 | AID 1159554; in the data active means activity change below about -80%; inconclusive means no clear call, values can overlap the other calls
Tcruzi prolif = T. cruzi proliferation inhibition | T. cruzi beta-gal in NIH3T3, GalScreen luminescence, 90 h | inhibition, % at 8.34 µM | hit rate 5.9% among 77,000;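 active means mean inhibition above about 93%, with at least 55% of replicates each passing it, limit read from the data, passing the limit was not always enough; inconclusive means only one of those two conditions holds; inactive means neither condition holds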
C diff growth = inhibitors of Clostridium difficile growth | Clostridium difficile clinical isolate growth, OD600, 24 h; active compounds read low | growth activity, negative = inhibition, % at 16 µg/mL (by protocol) | hit rate 0.25% among 86,000;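 active means mean growth activity at or below -80% and every replicate also at or below -80%; inconclusive means mean at or below -80% but some replicate above -80%; inactive means mean growth activity above -80%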
A number is an active result; – = inactive; ? = inconclusive; · = no result given.

SMILES | Pf Dd2 inh | Tcruzi prolif | C diff growth
C[C@@H]1CCCCO[C@@H](CN(C)Cc2ccc3c(c2)OCO3)[C@H](C)CN([C@H](C)CO)C(=O)c2cc(NS(=O)(=O)c3ccc(F)cc3)ccc2O1 | – | – | ·
COc1ccc(NC(=O)Nc2ccc3c(c2)C(=O)N([C@@H](C)CO)C[C@H](C)[C@@H](CN(C)CC2CCCCC2)OCCCC[C@H](C)O3)cc1 | -86 | – | –
C/C=C/c1ccc2c(c1)O[C@H](CN(C)CC1CC1)[C@H](C)CN([C@@H](C)CO)S2(=O)=O | – | – | –
C[C@H]1CCCCO[C@H](CN(C)S(=O)(=O)c2ccc(Cl)cc2)[C@@H](C)CN([C@@H](C)CO)C(=O)c2cc(NC(=O)c3ccccc3)ccc2O1 | -81 | – | –
O=C(C[C@H]1C=C[C@H](NC(=O)c2ccccn2)[C@@H](CO)O1)NCc1cccc(F)c1 | – | – | –
C[C@H]1CN([C@@H](C)CO)C(=O)c2cc(NC(=O)Cc3cn(C)c4ccccc34)ccc2O[C@@H]1CN(C)CC1CC1 | -83 | · | –
C[C@@H]1CN([C@@H](C)CO)C(=O)c2cc(NC(=O)Nc3cccc4ccccc34)ccc2O[C@@H](C)CCCCO[C@@H]1CN(C)C | -87 | – | –
CCC(=O)N1CCCCN2[C@@H](CO)[C@H](c3ccc(C#Cc4cccnc4)cc3)[C@@H]2C1 | – | – | –
O=S(=O)(NCC[C@@H]1CC[C@H](NS(=O)(=O)c2ccccc2Cl)[C@H](CO)O1)c1ccc(Cl)cc1 | – | – | ·
COc1ccccc1CNC(=O)C[C@@H]1C[C@@H]2c3cc(NC(=O)CC4CC4)ccc3O[C@@H]2[C@@H](CO)O1 | – | – | –
CNC[C@@H]1Oc2cc(C#Cc3ccc(OC)cc3)ccc2S(=O)(=O)N([C@@H](C)CO)C[C@H]1C | -85.0 | – | –
CO[C@@H]1CN(C)C(=O)c2cc(NC(=O)Nc3ccccc3)ccc2OC[C@H](C)N(C(C)=O)C[C@@H]1C | – | – | –
C[C@@H]1CN([C@H](C)CO)C(=O)c2cccc(NS(=O)(=O)c3cccs3)c2O[C@@H]1CN(C)S(=O)(=O)c1ccccc1 | – | – | ·
C/C=C/c1ccc2c(c1)O[C@H](CN(C)C(=O)c1ccccc1)[C@@H](C)CN([C@@H](C)CO)S2(=O)=O | – | · | –
O=C(C[C@@H]1CC[C@H]2[C@@H](COC[C@H](O)CN2S(=O)(=O)c2cccc(Cl)c2)O1)Nc1ccccc1 | – | – | –
CCCC(=O)Nc1ccc2c(c1)C(=O)N(C)C[C@@H](OC)[C@H](C)CN(CCc1ccccc1)[C@@H](C)CO2 | – | – | –
COc1cccc(NC(=O)N2[C@@H](CO)[C@@H](c3ccccc3)[C@@H]2CNCC(C)C)c1 | -81 | – | –
COCC#Cc1cnc2c(c1)C(=O)N([C@H](C)CO)C[C@H](C)[C@@H](CN(C)Cc1ccc3c(c1)OCO3)O2 | – | · | –
CCCN(C)C[C@H]1Oc2cc(C#CC(C)(C)O)ccc2S(=O)(=O)N([C@H](C)CO)C[C@H]1C | – | – | –
COc1ccc(NC(=O)N2CC3(C2)CN(C(=O)C2CCC2)[C@H](CO)c2c3c3ccc(OC)cc3n2C)cc1 | -88.0 | · | –
O=C(NCC1CC1)[C@@H]1[C@@H](CO)[C@@H]2Cn3c(ccc(C4=CCCC4)c3=O)[C@@H]2N1Cc1ccccc1F | · | – | –
C[C@H]1CN([C@@H](C)CO)C(=O)c2cccc(NS(=O)(=O)c3ccccc3)c2O[C@H]1CN(C)Cc1ccc(C(=O)Nc2ccccc2N)cc1 | -88 | · | –
C[C@@H]1CN([C@@H](C)CO)C(=O)c2cc(NS(=O)(=O)c3ccc(F)cc3)ccc2O[C@@H](C)CCCCO[C@@H]1CN(C)C(=O)Nc1ccc(C(F)(F)F)cc1 | -88 | · | –
CCCNC(=O)N1CC(=O)N2[C@H](CO)[C@@H](c3ccc(C#Cc4cccc(F)c4)cc3)[C@H]2C1 | – | · | –
CC=Cc1ccc2n(c1=O)C[C@H]1[C@H](CO)[C@@H](C(=O)NCc3ccc4c(c3)OCO4)[C@@H]2N1C(=O)CC (mixture of isomers) | – | – | –
SMILES | Pf Dd2 inh | Tcruzi prolif | C diff growth
O=C(C[C@H]1C[C@@H]2c3cc(NC(=O)NC4CCCC4)ccc3O[C@@H]2[C@@H](CO)O1)NCc1ccc(Oc2ccccc2)cc1 | – | · | –
COc1ccc2c3c(n(C)c2c1)[C@@H](CO)N(C(=O)C1CCCC1)CC31CCN(C(=O)Nc2cccc(F)c2)CC1 | -91.0 | · | –
COc1ccc(S(=O)(=O)N(C)C[C@@H]2OCc3ccccc3-c3c(n(C)c4ccccc34)C(=O)N([C@H](C)CO)C[C@@H]2C)cc1 | -83 | – | ·
O=C(Nc1ccccc1)N1CCCCN2[C@H](C1)[C@@H](c1ccc(C#Cc3cccnc3)cc1)[C@@H]2CO | – | – | –
C[C@@H]1CN([C@@H](C)CO)C(=O)Cc2cc(NC(=O)Nc3ccc4c(c3)OCO4)ccc2O[C@H]1CN(C)Cc1ccc(Oc2ccccc2)cc1 | -81 | – | –
COc1ccc(NC(=O)Nc2ccc3c(c2)[C@@H]2C[C@H](CC(=O)N[C@@H](C)c4ccccc4)O[C@H](CO)[C@@H]2O3)cc1 | -87 | · | –
Cc1ccc(S(=O)(=O)N(C)C[C@@H]2OCCCC[C@H](C)Oc3ccc(NC(=O)C4CCCCC4)cc3C(=O)N([C@H](C)CO)C[C@@H]2C)cc1 | – | – | –
COCC#Cc1cnc2c(c1)C(=O)N([C@@H](C)CO)C[C@H](C)[C@@H](CN(C)S(=O)(=O)c1ccccc1)O2 | – | – | –
C[C@@H]1CCCCO[C@H](CN(C)C(=O)Nc2ccc(F)cc2)[C@H](C)CN([C@H](C)CO)C(=O)c2cc(NS(=O)(=O)c3ccc(F)cc3)ccc2O1 | -87 | – | –
CO[C@H]1O[C@H](CO)[C@@H](OC(=O)Nc2ccccc2-c2ccccc2)[C@H](OC(=O)Nc2ccccc2-c2ccccc2)[C@@H]1OC(=O)Nc1ccccc1-c1ccccc1 | · | · | –
CCNC(=O)C[C@H]1CC[C@H]2[C@H](COc3ccc(NC(=O)c4cccc(C(F)(F)F)c4)cc3C(=O)N2C)O1 | – | – | –
COc1ccc2c3c(n(C)c2c1)[C@H](CO)N(C(=O)c1ccncc1)CC31CN(S(C)(=O)=O)C1 | – | · | –
COc1ccc(S(=O)(=O)N(C)C[C@H]2OCCCC[C@@H](C)Oc3ccc(NC(=O)Nc4ccc(F)cc4)cc3C(=O)N([C@@H](C)CO)C[C@H]2C)cc1 | – | – | –
C/C=C/c1ccc([C@@H]2[C@@H](C#N)N(c3nc(CC)cs3)[C@H]2CO)cc1 | – | – | –
C[C@@H]1CN([C@@H](C)CO)C(=O)c2cccc(NC(=O)c3nc4ccccc4s3)c2O[C@H]1CN(C)C(=O)Nc1cccc2ccccc12 | -94 | – | ·
COc1ccc2c3c([nH]c2c1)[C@@H](CO)N(Cc1nccs1)CC31CCN(C(=O)C2CC2)CC1 | – | · | –
CCCNC(=O)N1CC2(CN(Cc3ccccn3)C2)c2c(n(C)c3cc(OC)ccc23)[C@H]1CO | – | · | –
